# Source: PubChem BioAssay (Tox21)
# Values without a mark were called inactive. Inconclusive results are not listed. A call without a number means that no potency is given here. Calls of active or inactive are those of the source. Unless noted, the call rests on the fitted dose curve.
# Columns and labels:
# [1] = Nuclear factor erythroid 2-related factor 2/antioxidant responsive element (Nrf2/ARE) small molecule agonists: qHTS cell viability counter screen in human keratinocytes (AID 1919968; active means well fitted curve in the direction sought with a large enough effect in the repeat runs; an effect the other way counts as inactive or inconclusive; further: nearly all actives have a fitted effect of over 55% in size; further: potency means the concentration at half of the fitted maximal effect)
# Summary of the method: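 Stably transfected HaCaT (KeratinoSens), 1,500/well. Test agents in DMSO were applied for 23 h, 37 C/5% CO2. CellTiter-Fluor was incubated 1 h before the fluorescence read.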
# [2] = Nuclear factor erythroid 2-related factor 2/antioxidant responsive element (Nrf2/ARE) small molecule agonists: luciferase reporter gene qHTS assay in human keratinocytes (AID 1919969); further: nearly all actives have a fitted effect of over 35% in size; further: potency means the concentration at half of the fitted maximal effect
# [3] = target: Gonadotropin-releasing hormone receptor (Homo sapiens) (UniProt P30968); assay: Human gonadotropin-releasing hormone receptor (GnRHR) small molecule agonists, calcium flux assay in GnRHR-HEK293 cells (AID 1920063); further: nearly all actives have a fitted effect of over 35% in size; further: potency means the concentration at half of the fitted maximal effect
# Gonadotropin-releasing hormone receptor (Homo sapiens), sequence (P30968 whole entry, looked up): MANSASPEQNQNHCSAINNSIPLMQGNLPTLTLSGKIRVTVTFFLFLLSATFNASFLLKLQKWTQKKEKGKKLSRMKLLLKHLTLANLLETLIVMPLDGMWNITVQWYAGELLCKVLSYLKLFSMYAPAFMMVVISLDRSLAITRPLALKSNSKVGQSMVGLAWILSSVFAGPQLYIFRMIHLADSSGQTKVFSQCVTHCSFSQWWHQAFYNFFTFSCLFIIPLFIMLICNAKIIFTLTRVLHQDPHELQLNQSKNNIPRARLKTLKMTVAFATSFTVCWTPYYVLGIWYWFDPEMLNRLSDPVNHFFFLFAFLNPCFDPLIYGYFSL
# Summary of the method: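 Stable human GnRHR HEK293 line. 18 h plating, then calcium dye for 1 h at 37 C. Agonist-mode compound addition from DMSO stocks; fluorescence monitored 3 min.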
# [4] = target: KiSS-1 receptor (Homo sapiens) (UniProt Q969F8); assay: Human kisspeptin (KISS1R) small molecule agonists, calcium flux assay in KISS1R-HEK293 cells (AID 1920064; active means well fitted curve in the direction sought with a large enough effect in the repeat runs; an effect the other way counts as inactive or inconclusive; further: potency means the concentration at half of the fitted maximal effect)
# KiSS-1 receptor (Homo sapiens), sequence (Q969F8 whole entry, looked up): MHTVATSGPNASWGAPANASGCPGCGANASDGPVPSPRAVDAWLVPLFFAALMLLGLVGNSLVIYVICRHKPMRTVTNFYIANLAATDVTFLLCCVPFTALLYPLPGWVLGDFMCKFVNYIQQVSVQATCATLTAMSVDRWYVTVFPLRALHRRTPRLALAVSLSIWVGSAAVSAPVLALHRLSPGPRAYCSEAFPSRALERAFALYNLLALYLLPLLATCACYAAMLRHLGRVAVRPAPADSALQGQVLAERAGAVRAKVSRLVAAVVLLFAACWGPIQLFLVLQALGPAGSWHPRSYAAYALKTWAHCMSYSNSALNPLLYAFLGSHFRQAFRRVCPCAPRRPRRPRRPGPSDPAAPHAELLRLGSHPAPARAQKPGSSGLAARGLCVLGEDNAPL
# Summary of the method: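 After overnight (18 h) culture at 37 C/5% CO2, human KISS1R-HEK293 cells received calcium dye for 1 h, then test compound; emission at 540 nm (excitation 480 nm) was tracked for 3 min.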
# [5] = G protein-coupled receptor (GPCR) small molecule agonists, calcium flux assay: HEK293 wild type cell line counter screen (AID 1920065); further: potency means the concentration at half of the fitted maximal effect
# Summary of the method: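 Following 18 h incubation at 37 C/5% CO2, plates got calcium dye for 1 h; compounds, ATP or DMSO were then pinned in and fluorescence followed kinetically (480/540 nm).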
# [6] = p53 small molecule agonists, cell-based qHTS assay with human liver microsomes (AID 1963577)
# Summary of the method: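 Compounds act here after metabolic activation: human liver microsomes and NADPH, both at 0.5 mg/mL final, were co-added to p53RE-bla cells. Incubation ran 16 h at 37 C, followed by LiveBLAzer detection.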
# [7] = p53 small molecule agonists, cell-based qHTS assay with rat liver microsomes (AID 1963578)
# Summary of the method: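 Read-out is beta-lactamase reporter fluorescence (LiveBLAzer, 2 h, room temperature, dark) in p53RE-bla cells treated 16 h at 37 C with compound, rat liver microsomes and NADPH, both 0.5 mg/mL final.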
# [8] = p53 small molecule agonists, cell-based qHTS assay with human liver microsomes: qHTS cell viability counter screen (AID 1963579); further: nearly all actives have a fitted effect of over 45% in size; further: potency means the concentration at half of the fitted maximal effect
# Summary of the method: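 Cells carrying the p53 response-element beta-lactamase reporter are treated for 16 h at 37 C with test compounds in the presence of human liver microsomes and NADPH (both 0.5 mg/mL final); ATP-based CellTiter-Glo luminescence then reports viability.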
# [9] = p53 small molecule agonists, cell-based qHTS assay: qHTS cell viability counter screen (AID 1963581); further: nearly all actives have a fitted effect of over 45% in size
# Summary of the method: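 qHTS counter screen: 16 h compound exposure at 37 C of p53RE-bla HCT-116 cells (4,000 per well, seeded 5 h prior), cell viability by ATP luminescence.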
# [10] = target: 5-hydroxytryptamine receptor 2A (Homo sapiens) (UniProt P28223); assay: 5-hydroxytryptamine receptor 2A (HTR2A) small molecule antagonists, cell-based qHTS assay (AID 1963586); further: nearly all actives have a fitted effect of over 45% in size
# 5-hydroxytryptamine receptor 2A (Homo sapiens), sequence (P28223 whole entry, looked up): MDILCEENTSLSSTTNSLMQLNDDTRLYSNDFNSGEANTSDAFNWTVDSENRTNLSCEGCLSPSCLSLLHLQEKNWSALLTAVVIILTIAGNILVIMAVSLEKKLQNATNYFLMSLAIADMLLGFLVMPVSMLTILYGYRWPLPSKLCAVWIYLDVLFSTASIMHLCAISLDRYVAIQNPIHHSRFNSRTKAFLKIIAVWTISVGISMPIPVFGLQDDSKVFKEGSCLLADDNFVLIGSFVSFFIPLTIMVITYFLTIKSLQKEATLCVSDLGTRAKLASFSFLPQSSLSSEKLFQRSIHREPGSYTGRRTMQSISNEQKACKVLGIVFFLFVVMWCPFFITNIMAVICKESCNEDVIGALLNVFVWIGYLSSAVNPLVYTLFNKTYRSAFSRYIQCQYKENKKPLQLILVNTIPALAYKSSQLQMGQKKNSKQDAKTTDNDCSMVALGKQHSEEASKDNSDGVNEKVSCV
# Summary of the method: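 CHO cells stably expressing human HTR2A were plated for 18 h at 37 C, then loaded with calcium dye for 1 h. Compounds were preincubated 5 min at room temperature before DOI (4 nM solution) was added. Kinetic fluorescence was read for 3 min.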
# [11] = target: Muscarinic acetylcholine receptor M1 (Homo sapiens) (UniProt P11229); assay: Cholinergic receptor muscarinic 1 (CHRM1) small molecule antagonists, cell-based qHTS assay (AID 1963588); further: nearly all actives have a fitted effect of over 40% in size
# Muscarinic acetylcholine receptor M1 (Homo sapiens), sequence (P11229 whole entry, looked up): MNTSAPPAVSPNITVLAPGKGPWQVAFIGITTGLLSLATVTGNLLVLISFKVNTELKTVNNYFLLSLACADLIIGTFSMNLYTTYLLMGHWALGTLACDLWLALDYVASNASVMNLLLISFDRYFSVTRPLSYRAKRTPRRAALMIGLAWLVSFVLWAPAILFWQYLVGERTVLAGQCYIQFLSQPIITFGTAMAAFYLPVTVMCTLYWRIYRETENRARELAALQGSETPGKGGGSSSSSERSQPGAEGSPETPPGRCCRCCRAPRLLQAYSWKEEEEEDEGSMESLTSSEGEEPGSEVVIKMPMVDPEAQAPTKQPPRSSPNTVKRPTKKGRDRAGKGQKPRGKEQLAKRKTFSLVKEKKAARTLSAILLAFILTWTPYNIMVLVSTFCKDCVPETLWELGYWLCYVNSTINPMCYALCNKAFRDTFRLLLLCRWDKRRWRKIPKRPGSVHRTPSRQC
# Summary of the method: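 Compounds were tested at 15 concentrations in three independent runs. Dye-loaded CHRM1-CHO cells were exposed 5 min at room temperature before stimulation by acetylcholine added at 50nM. Intracellular calcium was read kinetically on FDSS for 3 min.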
# [12] = target: Muscarinic acetylcholine receptor M1 (Homo sapiens) (UniProt P11229); assay: Cholinergic receptor muscarinic 1 (CHRM1) small molecule agonists, cell-based qHTS assay (AID 1963589); further: nearly all actives have a fitted effect of over 35% in size; further: potency means the concentration at half of the fitted maximal effect
# Summary of the method: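 Kinetic fluorescence (1 s intervals) of calcium-sensitive dye in human M1 CHO cells after compound addition; cells pre-incubated 18 h at 37 C/5% CO2 and dye-loaded 1 h.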
# [13] = cAMP Responsive Elements (CRE) small molecule antagonists, cell-based qHTS assay (AID 1963591; active means well fitted inhibition curve with a large enough effect in the signal ratio in the repeat runs, not every such curve was filed as active; the % refers to the signal ratio)
# Summary of the method: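 Reporter line CRE-bla HEK 293T in dialyzed-FBS DMEM; cells preincubated 18 h, treated 3 h with compound plus NKH477 (0.25 uM final); LiveBLAzer FRET, 2 h RT.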
# [14] = target: D(2) dopamine receptor (Homo sapiens) (UniProt P14416); assay: Dopamine D2 receptor (DRD2) small molecule agonists, cell-based qHTS assay (AID 1963594); further: nearly all actives have a fitted effect of over 35% in size; further: potency means the concentration at half of the fitted maximal effect
# D(2) dopamine receptor (Homo sapiens), sequence (P14416 whole entry, looked up): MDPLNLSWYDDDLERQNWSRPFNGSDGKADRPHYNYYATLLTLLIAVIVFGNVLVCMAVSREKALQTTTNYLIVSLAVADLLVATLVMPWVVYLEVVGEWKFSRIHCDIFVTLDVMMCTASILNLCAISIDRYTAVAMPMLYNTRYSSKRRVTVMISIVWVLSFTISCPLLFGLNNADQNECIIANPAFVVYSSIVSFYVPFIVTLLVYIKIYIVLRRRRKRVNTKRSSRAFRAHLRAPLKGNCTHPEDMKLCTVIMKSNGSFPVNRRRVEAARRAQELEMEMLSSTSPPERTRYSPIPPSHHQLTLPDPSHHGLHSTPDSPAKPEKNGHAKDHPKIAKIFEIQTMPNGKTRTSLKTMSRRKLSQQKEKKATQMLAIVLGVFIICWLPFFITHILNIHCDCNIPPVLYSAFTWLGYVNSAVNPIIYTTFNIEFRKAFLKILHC
# Summary of the method: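 HEK293 cells stably expressing human DRD2, pre-treated with PDE inhibitor Ro20-1724 (0.1 mM final) and compound 10 min at room temperature, then stimulated with NKH477 (200nM […]) for 30 min. cAMP read by HTRF (665/620 nm).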
# [15] = target: D(2) dopamine receptor (Homo sapiens) (UniProt P14416); assay: Dopamine D2 receptor (DRD2) small molecule antagonists, cell-based qHTS assay (AID 1963595; active means well fitted inhibition curve with a large enough effect in the signal ratio in the repeat runs, with a control signal flat; the % refers to the signal ratio; further: potency means the concentration at half of the fitted maximal effect)
# Summary of the method: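 Antagonism was scored as restored cAMP in HEK293-DRD2 cells. These cells were stimulated with 200 nM NKH477 and 12 nM quinpirole for 30 min at room temperature, in the presence of 0.1 mM Ro20-1724.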
# [16] = p53 small molecule agonists, cell-based qHTS assay (AID 1963582; active means well fitted activation curve with a large enough effect in the signal ratio in the repeat runs, not every such curve was filed as active; the % refers to the signal ratio)
# Summary of the method: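 Measured: fluorescence from cleaved LiveBLAzer substrate. System: p53RE-bla cells, 16 h compound treatment at 37 C, 2 h substrate step at room temperature.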
# [17] = target: 5-hydroxytryptamine receptor 2A (Homo sapiens) (UniProt P28223); assay: 5-hydroxytryptamine receptor 2A (HTR2A) small molecule agonists, cell-based qHTS assay (AID 1963587); further: nearly all actives have a fitted effect of over 30% in size; further: potency means the concentration at half of the fitted maximal effect
# Summary of the method: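 CHO cells stably expressing human HTR2A, plated 18 h, loaded with calcium dye 1 h at 37 C. Agonist mode: compounds added and intracellular calcium fluorescence recorded kinetically for 2 min at 1 sec intervals.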
# [18] = cAMP Responsive Elements (CRE) small molecule agonists, cell-based qHTS assay (AID 1963590)
# Summary of the method: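 Test agents in DMSO were incubated 3 h at 37 C/5% CO2 with CRE-bla HEK 293T cells seeded 18 h earlier; LiveBLAzer B/G FRET substrate was added and read after 2 h at room temperature.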
# [19] = target: Beta-2 adrenergic receptor (Homo sapiens) (UniProt P07550); assay: Adrenergic beta2 receptor (ADRB2) small molecule antagonists, cell-based qHTS assay (AID 1963592); further: nearly all actives have a fitted effect of over 50% in size; further: potency means the concentration at half of the fitted maximal effect
# Beta-2 adrenergic receptor (Homo sapiens), sequence (P07550 whole entry, looked up): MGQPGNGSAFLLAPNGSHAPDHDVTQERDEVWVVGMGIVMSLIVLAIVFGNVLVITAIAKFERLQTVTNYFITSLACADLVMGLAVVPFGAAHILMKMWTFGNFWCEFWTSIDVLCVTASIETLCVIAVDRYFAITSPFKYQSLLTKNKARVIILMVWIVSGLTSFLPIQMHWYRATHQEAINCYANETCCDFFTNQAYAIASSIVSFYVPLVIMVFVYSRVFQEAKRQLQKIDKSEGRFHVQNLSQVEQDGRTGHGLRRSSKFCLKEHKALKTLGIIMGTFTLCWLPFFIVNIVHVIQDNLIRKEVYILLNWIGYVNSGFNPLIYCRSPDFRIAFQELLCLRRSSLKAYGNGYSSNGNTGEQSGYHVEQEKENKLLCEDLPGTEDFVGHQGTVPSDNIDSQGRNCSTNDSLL
# Summary of the method: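 Assay format: CHO-ADRB2 cells, 18-20hr seeding at 37C/5% CO2, then compound plus 1nM isoproterenol agonist mix for 0.5hr RT. Homogeneous time-resolved fluorescence cAMP detection after 1hr, expressed as 665/615 nm ratio.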
# [20] = p53 small molecule agonists, cell-based qHTS assay with rat liver microsomes: qHTS cell viability counter screen (AID 1963580); further: potency means the concentration at half of the fitted maximal effect; nearly all actives have a fitted effect of over 45% in size
# Summary of the method: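 After the beta-lactamase ratio was read, CellTiter-Glo was added to the same wells and luminescence measured at 30 min; cells had been treated 16 h at 37 C with compounds, rat liver microsomes and NADPH (0.5 mg/mL final each).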
SMILES,Potency [1],Potency [2],Potency [3],Potency [4],Potency [5],Potency [6],Potency [7],Potency [8],Potency [9],Potency [10],Potency [11],Potency [12],Potency [13],Potency [14],Potency [15],Potency [16],Potency [17],Potency [18],Potency [19],Potency [20]
O=c1[nH]oc2c1CCNC2,inactive,inactive,inactive,inactive,inactive,inactive,inactive,inactive,inactive,inactive,inactive,inactive,inactive,inactive,inactive,,,,,
N#CCc1ccc(Cl)cc1,inactive,inactive,inactive,inactive,inactive,inactive,inactive,inactive,inactive,inactive,inactive,inactive,inactive,,inactive,inactive,inactive,inactive,inactive,
O=C(N/N=C/c1ccc([N+](=O)[O-])o1)c1cc([N+](=O)[O-])cc([N+](=O)[O-])c1O,inactive,29.8 µM (active),inactive,inactive,inactive,inactive,inactive,inactive,inactive,,,,inactive,inactive,inactive,inactive,,,,
CC(=O)[O][Sn]([c]1ccccc1)([c]1ccccc1)[c]1ccccc1,0.0486 µM (active),0.0193 µM (active),17.4 µM (active),49 µM (active),38.9 µM (active),inactive,inactive,6.46 µM (active),,,,24.5 µM (active),,52.4 µM (active),3.06 µM (active),,24.5 µM (active),,61.1 µM (active),1.62 µM (active)
CC(C)(COCC1CO1)COCC1CO1 (centres undefined),inactive,68.6 µM (active),inactive,inactive,inactive,inactive,inactive,inactive,inactive,inactive,inactive,inactive,,,inactive,inactive,inactive,inactive,inactive,
COC(=O)COc1ccc(Cl)cc1Cl,inactive,inactive,inactive,inactive,inactive,inactive,inactive,inactive,inactive,inactive,inactive,inactive,,inactive,inactive,,inactive,,inactive,
N#CSCc1ccccc1,inactive,68.9 µM (active),inactive,inactive,inactive,inactive,inactive,inactive,inactive,inactive,,inactive,,inactive,inactive,,inactive,inactive,inactive,
